Most compounds without a hit are left out; they make up all but 0.33% or so of the library.
Pin1 inhibitor: blocks the human prolyl isomerase Pin1; Pin1 FP peptide displacement, HiFluor488, 10 min; 0.009% of 390,000 active; Potency, µM (doses to about 115 µM), for inactives: top-dose activity, negative = inhibition, hits mostly inhibitors; Q13526; active = well fitted inhibition curve with a large enough effect in the polarisation, with a control signal flat, not every such curve was filed as active; inconclusive = small, poorly fitted or top-dose-only effect, or effect the other way, or a change in a side signal; inactive = no such curve, though single readings can be large or run the other way; the % refers to the polarisation; note: potency is the fitted concentration of half-maximal effect; % is set by controls: 0 for no effect and ±100 for the full control effect
Target sequence (Q13526 whole entry, looked up): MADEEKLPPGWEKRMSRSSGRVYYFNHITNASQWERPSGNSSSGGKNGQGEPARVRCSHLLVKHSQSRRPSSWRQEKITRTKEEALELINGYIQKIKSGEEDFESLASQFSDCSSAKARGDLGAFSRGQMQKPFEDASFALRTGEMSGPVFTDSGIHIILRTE
PGK inhibitor: inhibitors of T. brucei phosphoglycerate kinase | P07378 | PGK/GAPDH coupled, Kinase-Glo luminescence, 60 min | Potency, µM (doses to about 57.5 µM), for inactives: top-dose activity change, negative = inhibition, most hits filed as inhibitors | 0.043% of 380,000 active | AID 602233; note: potency is the fitted concentration of half-maximal effect; % is set by controls: 0 for no effect and ±100 for the full control effect; nearly all actives have a fitted effect of over 60% in size
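Recombinant glycosomal PGK reaction used 1,3-bisphosphoglycerate generated in-well by GAPDH (100nM final) in 100mM TEA pH 7.6, 5mM MgCl2, 0.01% Tween-20. After 60 minutes at room temperature, ATP was read by Kinase-Glo Plus luminescence end-point.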
mIDH1 inhibitor: blocks human mutant IDH1 R132H enzyme | Potency, µM (series often up to 76.6 µM), inactives show at the highest dose activity change, negative = inhibition, hits mostly inhibitors | O75874 | IDH1-R132H enzyme, NADPH consumption, diaphorase/resazurin fluorescence | 0.093% of 390,000 active; note: potency is the fitted concentration of half-maximal effect; % is set by controls: 0 for no effect and ±100 for the full control effect; nearly all actives have a fitted effect of over 65% in size
Target sequence (O75874 whole entry R132H, stated change not applied): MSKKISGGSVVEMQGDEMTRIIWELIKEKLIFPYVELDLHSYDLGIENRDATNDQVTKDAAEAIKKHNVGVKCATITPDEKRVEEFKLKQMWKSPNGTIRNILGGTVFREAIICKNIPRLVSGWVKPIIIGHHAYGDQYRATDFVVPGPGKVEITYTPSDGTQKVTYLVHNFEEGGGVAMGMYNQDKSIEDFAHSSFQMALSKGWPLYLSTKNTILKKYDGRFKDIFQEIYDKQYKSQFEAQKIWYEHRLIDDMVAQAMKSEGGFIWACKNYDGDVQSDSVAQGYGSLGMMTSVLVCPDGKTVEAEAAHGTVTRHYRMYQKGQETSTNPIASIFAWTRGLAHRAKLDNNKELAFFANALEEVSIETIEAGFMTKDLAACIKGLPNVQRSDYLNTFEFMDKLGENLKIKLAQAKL
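IDH1-R132H (0.5 ug/mL dispensed) in pH 7.5 Tris buffer was preincubated 30 min with compound, then given a substrate mix of 0.016 mM NADPH and 2 mM alpha-KG for 80 min at room temperature; remaining NADPH was read by diaphorase/resazurin fluorescence.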
GLS inhibitor: glutaminase GLS (human) inhibition | O94925 | GLS enzymatic activity, qHTS titration | Potency, µM (top dose mostly 45.5 µM), without a hit: top-dose activity change, negative = inhibition, usual class: inhibitors | 0.21% of 410,000 active | AID 624170; note: potency is the fitted concentration of half-maximal effect; % is set by controls: 0 for no effect and ±100 for the full control effect
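Read-out is an Amplex red fluorescence increase coupled through glutamate oxidase and HRP, measured before and after 30 min room-temperature incubation. hKGA is in 45 mM KH2PO4 (pH 8.2) with 0.02% Tween-20; glutamine added as 1mM solution.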
Resorufin autofl: autofluorescence interference, mutant IDH1 hit counter-screen; Resorufin detection reagent fluorescence interference, cell-free; 750 tested, under 10 active; inhibition of signal, % at 51.2 µM; shares compounds with mIDH1 inhibitor;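 note: 0% = wells with normal resorufin and full inhibition = wells lacking resorufin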
WT IDH1 inh: inhibits human wild-type IDH1, mutant selectivity check; shares compounds with mIDH1 inhibitor; WT IDH1 enzyme, NADPH diaphorase/resazurin fluorescence; Potency, µM (highest dose often 115 µM), inactives show at the top dose activity change, negative = inhibition, hits mostly inhibitors; 9% of 750 active; AID 623995;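 note: potency is the fitted concentration of half-maximal effect; 0% = full WT IDH1 enzyme control and full inhibition = no enzyme wells; nearly all actives have a fitted effect of over 55% in size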
Target sequence (O75874 whole entry, looked up): as the sequence (O75874 whole entry R132H, stated change not applied) above, with H132R counted along it
mIDH1 confirm: inhibits human mutant IDH1 enzyme in cherrypick confirmation; shares compounds with mIDH1 inhibitor; IDH1 R132H enzyme, NADPH diaphorase/resazurin fluorescence; Potency, µM (top dose mostly 76.6 µM), for the others: top-dose activity change, negative = inhibition, most hits filed as inhibitors; 83% of 750 active; AID 624002; note: potency is the fitted concentration of half-maximal effect; nearly all actives have a fitted effect of over 50% in size
* marks the source's active call; other numbers are inactive results; i = inactive; ? = inconclusive; / = not tested or not shown. Unless noted, calls come from the whole dose curve; as a rule, active = well fitted curve in the direction sought with a large enough effect; inconclusive = small, poorly fitted or top-dose-only effect, or another doubt; inactive = no such curve, though single readings can be large; an effect the other way counts as inactive or inconclusive.

SMILES | Pin1 inhibitor | PGK inhibitor | mIDH1 inhibitor | GLS inhibitor | Resorufin autofl | WT IDH1 inh | mIDH1 confirm
COc1cccc(Cn2c(=O)n(-c3cccc(Cl)c3)c(=O)c3c4c(sc32)CN(C(C)=O)CC4)c1 | 41% | -9% | ? | 19% | 0 | 14µM* | 14µM*
COC(=O)C1=C(C)NC(C)=C(C(=O)O[C@H]2CCN(Cc3ccccc3)C2)C1c1cccc([N+](=O)[O-])c1 (stereo not given in full) | / | / | / | 15% | / | / | /
Cc1ccc(N(C(=O)Cc2c[nH]c3ccccc23)C(C(=O)NC2CCCCC2)c2ccco2)cc1 (stereo not given) | 6% | -4% | ? | -4% | 6 | -3% | 6.3µM*
Cc1ccc(CNC(=O)c2ccc(CSCc3c(F)cccc3Cl)o2)cc1 | 8% | i | 40µM* | -4% | 4 | -1% | 0%
Cc1cc(C)nc(SCC(=O)NC2=NN=C(c3ccc(Br)cc3)CS2)n1 | 1% | -2% | ? | 11% | -3 | 140% | 45µM*
CCOc1cc(C2c3c(-c4ccccc4O)n[nH]c3C(=O)N2CCc2ccccc2)ccc1O (stereo not given) | 4% | 1% | ? | 7% | -3 | 9% | ?
Cc1ccc(N[S+](=O)([O-])c2cc3c(cc2CCc2ccccc2)NC(=O)CO3)cc1C | 1% | / | / | / | / | / | /
CCc1cccc(C)c1Nc1c(-c2ccc(N(C)C)cc2)nc2cnccn12 | 23% | -2% | 32µM* | 17% | -9 | -7% | 16µM*
O=C(O)c1ccc2nc(-c3ccco3)c(-c3ccco3)nc2c1 | ? | ? | -1% | 7.1µM* | / | / | /
O=C(CNC(=O)C1CCCCCC1)OC(C(=O)Nc1cc(C(F)(F)F)ccc1Cl)c1ccccc1 (stereo not given) | 1% | / | / | / | / | / | /
CC(C)CC(OC(=O)CNC(=O)c1ccccc1)C(=O)Nc1cc(C(F)(F)F)ccc1Cl (stereo not given) | 0% | / | / | / | / | / | /
CCOC(=O)N1CC=C2C(C#N)=C(N)C(C#N)(C#N)[C@H](c3ccc(OCC)c(OCC)c3)[C@H]2C1 | ? | 22% | -9% | 10% | / | / | /
CC(C)CCNC(=O)c1ccc2c(c1)NC(=O)C(CS(=O)(=O)Cc1ccc(F)cc1)N2 (stereo not given) | 15% | -3% | -8% | 13µM* | / | / | /
Cc1ccc(O)c(-c2n[nH]c3c2C(c2ccccc2F)N(Cc2ccco2)C3=O)c1 (stereo not given) | 2% | -9% | ? | 8% | -10 | -21% | 25µM*
Cc1ccc(Cl)cc1NS(=O)(=O)c1cc2c(cc1Cl)CCC(=O)N2 | 8% | / | / | / | / | / | /
O=C(O)C1CCN(c2ncc(-c3ccc4c(c3)OCCCO4)s2)CC1 | 2% | / | / | / | / | / | /
CC1C/C(=C\c2cccnc2)C(=O)/C(=C/c2cccnc2)C1 (stereo not given) | -1% | 5% | ? | 9% | 1 | 6% | 45µM*
COc1cccc(Nc2nc3c(S(=O)(=O)c4cc(C)ccc4C)nnn3c3ccsc23)c1 | -1% | 1% | ? | -8% | 1 | 0% | ?
O=C(NC1CCCCC1)C(c1ccncc1)N(C(=O)c1ccco1)c1ccc(F)cc1 (stereo not given) | 0% | 2% | ? | -3% | 1 | -1% | 40µM*
CCc1cccc(C)c1Nc1c(-c2ccc(SC)cc2)nc2sccn12 | 6% | -5% | ? | 3% | / | / | /
Cc1nn(-c2ccccc2)c2nc(-c3cccs3)cc(C(=O)NN)c12 | 6% | -8% | 52µM* | 6% | -5 | 2% | -5%
Nc1cccc(S(=O)(=O)N2CCN(S(=O)(=O)c3ccc4c(c3)OCCO4)CC2)c1 | 4% | / | / | / | / | / | /
CCN(CC)C(=O)c1nn(-c2ccc(OC)cc2)c(=O)c2c(N)scc12 | -17% | / | / | / | / | / | /
CC(=O)O[C@]1(C(=O)CO)[C@@H](C)C[C@H]2[C@@H]3CCC4=CC(=O)C=C[C@]4(C)[C@@]3(F)[C@@H](O)C[C@]21C | / | / | / | 1% | / | / | /
Cc1cccc(C)c1NC(=O)CN(C)C(=O)c1ccccc1SCC(=O)N1CCCC1 | -3% | i | 7% | 1% | / | / | /
SMILES | Pin1 inhibitor | PGK inhibitor | mIDH1 inhibitor | GLS inhibitor | Resorufin autofl | WT IDH1 inh | mIDH1 confirm
Cc1ccc(NS(=O)(=O)c2cc3c(cc2Cl)NC(=O)C3)cc1C | 11% | / | / | / | / | / | /
CC1CCCCC1NC(=O)c1cn(C)c2ccc(S(=O)(=O)N3CCCC3)cc2c1=O (stereo not given) | -2% | 2% | ? | -12% | 4 | -4% | 22µM*
CC(=O)C1=C(C)OC2(O)c3ccccc3C(=O)C12O (stereo not given) | ? | -8% | -7% | 13% | / | / | /
CCC(=O)Oc1ccc2c(=O)c(-c3ccc4ccccc4n3)c(CC)oc2c1C | -15% | 10% | 52µM* | 0% | -9 | 2% | 7.1µM*
CCC(C)Nc1nc(N)c([N+](=O)[O-])c(Nc2cc(OC)ccc2OC)n1 (stereo not given) | 1% | -4% | ? | 0% | 2 | 2% | 28µM*
Cc1ccc(N(C(=O)c2ccco2)C(C(=O)NC2CCCC2)c2ccco2)c(C)c1 (stereo not given) | 0% | -2% | ? | 18% | 4 | 0% | 20µM*
Cc1ccc2nc(-c3ccccc3)cn2c1 | -3% | ? | 21% | 9% | / | / | /
COc1ccc(S(=O)(=O)Nc2ccc(S(=O)(=O)Nc3ccc(F)cc3)cc2)cc1C | 0% | 3% | ? | 29% | -2 | 3% | 40µM*
Cc1cc2c(s1)c1cnn(Cc3c(F)ccc(C)c3Cl)c(=O)c1n2C | 1% | / | / | / | / | / | /
CCc1cc2c(s1)c1cnn(Cc3ccccc3F)c(=O)c1n2C | 0% | / | / | / | / | / | /
N#CN1CCC(NS(=O)(=O)c2ccc(F)cc2)CC1 | -1% | / | / | / | / | / | /
Cc1c(CCC(C)C)c(-n2ccnc2C)n2c(nc3ccccc32)c1C#N | 0% | 7% | ? | -4% | -4 | 10% | ?
Cc1cc(C)n2ncc(C(=O)NC(C)C)c2n1 | -2% | / | / | / | / | / | /
COCCN1C(=O)/C(=C/c2ccc(OCc3ccc(C(=O)O)cc3)c(OC)c2)SC1=Nc1ccccc1 | / | -1% | 21µM* | 24% | -1 | 79µM* | 10µM*

Assay outcomes deposited in PubChem BioAssay by National Center for Advancing Translational Sciences (NCATS).
